# Assay outcomes as filed in PubChem BioAssay.
# Rows were chosen to be rich in hits. Some 5.7% of all compounds tested hit in one or more screens of this group.
# ATXN viability = viability counter-screen for ATXN expression inhibitors | Potency, µM (highest dose often 56.7 µM), most hits filed as cytotoxic | AID 651635 | hit rate 0.49% among 400,000 | S2 cells (HEK-293 line with an ATXN2-luciferase reporter) viability, CellTiter-Fluor protease fluorescence, 24 h; also: potency is read from the fitted curve at half-maximal effect; nearly all actives have a fitted effect of over 40% in size
# ATXN2 expr inh = reduces ATXN2 reporter expression in HEK-293 cells; HEK-293 ATXN2-luciferase reporter, luminescence, 24 h; Potency, µM (top dose mostly 57 µM), for the others: at the highest dose activity change, negative = inhibition, actives largely listed as inhibitors; hit rate 0.72% among 360,000; AID 1745845; also: potency is read from the fitted curve at half-maximal effect; % is scaled to controls: 0 for no effect and ±100 for the full control effect; nearly all actives have a fitted effect of over 55% in size
#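 ATXN2-luciferase reporter cells (luciferase flanked by upstream and downstream ATXN2 gene portions) were treated 24 h at 37 °C with compounds at up to 57 uM. SteadyGlo luminescence gave expression; GF-AFC fluorescence gave viability.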
# HepG2 tox = kills HepG2 cells in TGF-b inhibitor counter-screen. hit rate 0.76% among 410,000. HepG2 CAGA-GFP viability, ATP luminescence, 18 h. AID 588856. Potency, µM (doses to about 46.1 µM), for inactives: top-dose activity change, negative = cytotoxicity, hits mostly cytotoxic; also: potency is read from the fitted curve at half-maximal effect
#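 HepG2 CAGA-GFP cells (1000/well, DMEM with 1% FBS) received compound, then TGF-beta at 500 pg/mL final, and were incubated 18 hours at 37 degrees C. Viability was read by CellTiter-Glo luminescence. Media-only wells were set as complete cell-killing and DMSO as no toxicity.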
# IL1B secr inh = inflammasome signaling inhibition, IL-1 beta readout | THP-1 LPS/ATP IL-1B secretion, AlphaLISA, 16 h; active compounds read low | activity change, % at 57.5 µM | hit rate 4.7% among 360,000; in the data active = activity change below about -50%; inconclusive = mostly about -30% to -49%; also: % is scaled to controls: 0 for no effect and ±100 for the full control effect
#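 THP-1 cells pretreated 1 hr with compounds (up to 57.5 uM final), then stimulated with LPS (250 ng/mL final) plus ATP (1.25 mM final); secreted IL-1B measured by AlphaLISA after 16 hr, decreased signal indicating inhibition.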
# TGFb SMAD3 inh = blocks TGF-b signaling. hit rate 1.2% among 410,000. HepG2 CAGA-GFP TGF-b/SMAD3 reporter, GFP fluorescence, 18 h; TGF-beta stimulated, 500 pg/mL final. AID 588855. Potency, µM (titrated, usually from 46.1 µM), for the others: top-dose activity, negative = inhibition, most hits filed as inhibitors; also: potency is read from the fitted curve at half-maximal effect; % is scaled to controls: 0 for no effect and ±100 for the full control effect; nearly all actives have a fitted effect of over 65% in size
#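 Using HEPG2 CAGA-GFP reporter cells at 1000 cells/well, we pinned test compounds, stimulated with recombinant TGF-beta (500 pg/mL final) and measured total well GFP after 18 h.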
# The depositor's hits bear a star; i = inactive; ? = inconclusive; . = not tested or not shown. Unless noted, calls follow the shape of the dose curve; as a rule, active = well fitted curve in the direction sought with a large enough effect; inconclusive = small, poorly fitted or top-dose-only effect, or another doubt; inactive = no such curve, though single readings can be large; an effect the other way counts as inactive or inconclusive.
SMILES,ATXN viability,ATXN2 expr inh,HepG2 tox,IL1B secr inh,TGFb SMAD3 inh
CC1=NOC(=O)/C1=C\c1ccc2c(c1)OCO2,i,10.2%,-30.3%,-96.5*,?
N#CC1(c2ccc(NC(=O)c3ccccc3F)cc2)CCCC1,i,70.9%,-26.4%,-68.5*,?
COC(=O)c1ccc(NC(=O)N2CCc3c([nH]c4ccccc34)C2c2ccc(C)cc2)cc1 (centres undefined),.,.,-42.5%,.,.
COC(=O)[C@@]1(Cc2ccccc2)[C@H]2C(=O)N(Cc3ccccc3)C(=O)[C@H]2[C@H]2CN=C(SCc3ccccc3)N21,i,-3.9%,-30.1%,24.5,?
Cc1ccc(Cn2c(C)c(CNCCCc3ccccc3)c(C(=O)O)c2C)cc1,i,-6.9%,-16.6%,.,21.5%
Cc1cc2c(cc1C)N[C@]1(C[C@H]3CCC(=O)N4CC[C@@H](C1)[C@@H]34)C(=Nc1ccccc1C)N2,.,.,-25.4%,.,?
Oc1ccc(-c2csc(-c3cccnc3)n2)cc1O,i,-20.0%,-32.6%,-77.7*,-20.0%
COc1ccc(-c2cc(NC(C)=O)c3ncc(-c4cccc(C(F)(F)F)c4)n3c2)c(OC)c1,?,-24.8%,-24.5%,-5.4,?
CCCC(=O)N1CCN(c2nc3ccc(F)cc3s2)CC1,.,.,-25.3%,.,-0.5%
O=C(CSc1ncnc2ccccc12)Nc1ccc2c(c1)OCCO2,i,80.4%,-20.7%,-98.1*,-11.1%
O=C(CNc1ccccc1)N/N=C/c1ccc([N+](=O)[O-])o1,i,?,11.2µM*,?,?
Cc1[nH]c2ccc(-c3n[nH]c(=S)n3Cc3ccccc3)cc2c1C,i,4.4%,-22.2%,-57.1*,-25.4%
O=c1[nH]c(=S)c2n[nH]nc2[nH]1,.,.,19.3%,.,2.8%
CCn1nccc1C(=O)Nc1cc(Cl)ccc1Cl,?,0.8%,4.0%,-55.3*,6.2%
Cc1ccccc1S(=O)(=O)N1[C@@H](c2ccccc2)C(C(=O)O)=CC[C@H]1c1ccc(Cl)cc1,i,-2.3%,-12.3%,13.0,?
CCN1CCN(CCCNC(=O)c2ccc(/C=C3/Sc4ccccc4N(Cc4ccccc4F)C3=O)cc2)CC1,i,?,11.2µM*,?,?
NS(=O)(=O)c1ccc(N/N=C2/CCCCC2C2CCCCC2)c([N+](=O)[O-])c1 (centres undefined),?,?,-115.2%,-112.1*,?
COc1ccc(CCNC(=O)c2cc(Nc3cc(C)cc(C)c3)nc3ccccc23)cc1OC,?,-38.8%,-27.6%,.,?
NC(=O)c1ccc(N=Cc2c(O)ccc3ccccc23)cc1,i,-3.1%,-14.2%,28.4,8.9%
O=C(c1cc(-c2ccccc2)nc2ccccc12)N1CCOCC1,i,9.0%,-2.1%,15.0,-23.0%
Cc1ccc(S(=O)(=O)N2CCCc3cc(NS(=O)(=O)c4cc(F)ccc4F)ccc32)cc1,?,?,-2.6%,.,?
NC(Cc1ccccc1)c1csc(NC(=O)c2cccc(OC(F)(F)F)c2)n1 (centres undefined),?,?,-110.9%,.,?
Cc1ccc(NC(=O)c2c(NC(=O)C(F)(F)F)sc3c2CCCCC3)cc1,.,.,-59.9%,.,1.12µM*
N#C/C(=C/c1ccc(N2CCOCC2)o1)c1ccc(Br)cc1,i,-0.8%,-47.1%,-106.0*,165.9%
Cc1ccc(C(NC(=O)C2CCN(Cc3ccc(Oc4ccccc4)cc3)CC2)c2ccccn2)cc1 (centres undefined),?,?,11.2µM*,.,?
SMILES,ATXN viability,ATXN2 expr inh,HepG2 tox,IL1B secr inh,TGFb SMAD3 inh
CCCn1ncc(CN2CCC(C(=O)Nc3cccc(-c4cccc(F)c4)c3)CC2)c1C,i,?,17.8µM*,-75.7*,?
CCn1cc(S(=O)(=O)c2ccccc2)c(=O)c2cc(F)c(N3CCCCCC3)cc21,.,.,-0.3%,.,-2.5%
Cc1ccccc1CS(=O)(=O)c1snnc1C,i,-2.7%,-2.8%,-23.0,-12.6%
COC(=O)N/N=C/c1ccc(OS(=O)(=O)c2ccc(C)cc2)c(OC)c1,i,6.6%,-17.2%,-71.7*,-1.4%
O=[N+]([O-])c1ccc(S(=O)(=O)Nc2ccncc2)cc1,i,-6.3%,-1.0%,-7.4,0.5%
CCn1c(/C=C/c2ccc(O)c(O)c2)nc2ccccc2c1=O,i,.,-35.7%,-18.6,?
Cc1ccc(NC(=S)NC2CCSc3ccccc32)cc1C (centres undefined),i,-29.7%,-10.8%,-81.4*,15.8µM*
COc1cccc(-n2nnc(-c3nc(-c4ccccc4F)no3)c2C)c1,.,.,-14.8%,.,1.6%
CCOc1ccc(-c2csc(NNC3=NCCCCC3)n2)cc1,i,-18.2%,-8.7%,-102.5*,-4.8%
O=C(C[n+]1cc(-c2ccccc2)n2c1CCCCC2)c1ccc(Cl)cc1,i,10.9%,-17.9%,-76.0*,4.6%
O=C(NC(c1ccc(F)cc1)c1ccc2ccccc2n1)C1CCN(CCOc2ccc(F)cc2)CC1 (centres undefined),15.8µM*,28.2µM*,15.8µM*,?,11.2µM*
CN(C)CCN(Cc1ccsc1)c1ccccn1,i,0.6%,.,.,.
Cc1nnc(N/N=C/C(C)c2ccccc2)[nH]c1=O (centres undefined),i,0.0%,-9.1%,-99.8*,7.7%
Fc1ccccc1COc1ccc(Br)cc1CNCc1ccncc1,i,-23.7%,-41.2%,-22.1,-10.8%
COc1cccc2sc(N(CCCN(C)C)C(=O)COc3ccc(Cl)cc3)nc12,?,.,-42.7%,-27.4,?
O=C(NCc1ccccn1)C1(C(F)(F)F)C/C(=C\Cc2ccccc2)CCCO1 (centres undefined),.,.,-2.3%,.,-43.1%
Cc1cnc(NC(=O)C2CC(=O)N(c3cccc(Cl)c3)C2)s1 (centres undefined),?,0.562µM*,1.78µM*,-17.1,?
CN(C)c1ccc(/C=C/c2ncnc3ccccc23)cc1,.,.,-26.7%,.,248.7%
C/C(=C\c1ccccc1)C(=O)N1CCN(c2cccc(C(F)(F)F)c2)CC1,i,-7.0%,-31.3%,-64.9*,?
O=C(CCS(=O)(=O)c1nc(-c2ccc3c(c2)OCO3)cc(C(F)(F)F)n1)Nc1ccc(F)c(Cl)c1,.,.,12.6µM*,.,20µM*
Cc1cccc(N(Cc2ccccc2)C(=O)CCl)c1,0.532µM*,0.752µM*,-85.5%,-6.4,?
COc1ccc(-n2c(Cc3ccccc3)nnc2SCc2ccc([N+](=O)[O-])cc2)cc1,i,0.2%,-31.7%,0.0,-29.1%
Cc1cc(NC(=O)CCCS(=O)(=O)c2nc(-c3cccs3)cc(C(F)(F)F)n2)no1,28.2µM*,?,-106.0%,-69.5*,14.1µM*
COc1ccc(C(O)(CCC(C)C)C(CN2CCOCC2)c2ccc(Cl)cc2)cc1 (centres undefined),i,-27.8%,-48.6%,-81.4*,?
CN(Cc1ccccc1)C(=O)c1ccccc1C(=O)OCC(=O)N(Cc1ccccc1)C(C)(C)C,?,?,-14.0%,-50.1*,?
